Screens deposited in PubChem BioAssay by National Center for Advancing Translational Sciences (NCATS).
Sm TGR block: qHTS Assay for the Inhibitors of Schistosoma Mansoni Peroxiredoxins; hit rate 3% among 360,000; purified TGR, DTNB reduction, TNB absorbance 405 nm; Schistosoma mansoni thioredoxin glutathione reductase (TGR), Q962Y6; Potency, µM (doses to about 114 µM), for the others: at the top dose activity change, negative = inhibition, usual class: inhibitors; further: potency means the concentration at half of the fitted maximal effect; on the % scale 0 is the no-effect control and ±100 the full control effect; nearly all actives have a fitted effect of over 60% in size
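Kinetic colorimetric format: TGR-catalysed, NADPH-driven DTNB reduction monitored via TNB absorbance. Enzyme dispensed at 20 nM; compound exposure 15 min at room temperature before reaction start.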
SARS PLP yeast: qHTS of Yeast-based Assay for SARS-CoV PLP; AID 485353, 2010; Potency, µM (series often up to 32.9 µM), for inactives: at the top dose activity, positive = growth rescue, hits mostly activators; hit rate 0.19% among 330,000; S. cerevisiae expressing SARS-CoV PLpro, growth rescue; calls by dose curve; further: potency means the concentration at half of the fitted maximal effect; 0% is about no effect; nearly all actives have a fitted effect of over 55% in size
HCMV inh: qHTS Assay for inhibitors of the human cytomegalovirus (HCMV); HFF cells, HCMV-luciferase reporter, 72 h; hits give low values; hit rate 4.5% among 410,000; activity change, negative = inhibition, % at 57.5 µM; in the data active means activity change below about -60%; inconclusive means no clear call, values can overlap the other calls; inactive means above about -39%; further: on the % scale 0 is the no-effect control and ±100 the full control effect
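Steps: HFFs plated, 16 h 37C; compounds added; HCMV-luciferase added to MOI 1 PFU/cell; 72 h 37C; OneGlo reagent, 5 min room temperature; luminescence read, normalized to controls.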
HCV inh: qHTS Assay for Inhibitors of Hepatitis C Virus (HCV); Huh7.5.1 HCVcc-Cre infection, luciferase reporter, 44 h; Potency, µM (series often up to 41.8 µM), without a hit: at the highest dose activity change, negative = inhibition, usual class: inhibitors; hit rate 3.4% among 340,000; further: potency means the concentration at half of the fitted maximal effect; on the % scale 0 is the no-effect control and ±100 the full control effect
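Cells seeded at 1,000/well and cultured 4 h, then compounds added followed by HCVcc-Cre virus (~0.5 moi). After 44 h further culture, luciferase substrate was added, plates held 15 min at room temperature, and luminescence read for 15 sec.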
Pf growth 48h: Primary qHTS for delayed death inhibitors of the malarial parasite plastid, 48 hour incubation; AID 504832, 2011; P. falciparum luciferase growth in erythrocytes, 48 h; hit rate 5.9% among 310,000; Potency, µM (titrated, usually from 28.7 µM), without a hit: at the highest dose activity change, negative = inhibition, most hits filed as inhibitors; further: potency means the concentration at half of the fitted maximal effect; on the % scale 0 is the no-effect control and ±100 the full control effect
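First compound was added to culture medium, then infected red cells at 0.1% parasitemia and 2% hematocrit (final). After incubation at 37 C under 5% CO2, luciferase detection reagent was dispensed and light output recorded.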
Pf growth 96h: Primary qHTS for delayed death inhibitors of the malarial parasite plastid, 96 hour incubation. Potency, µM (titrated, usually from 28.7 µM), without a hit: top-dose activity change, negative = inhibition, most hits filed as inhibitors. hit rate 6.9% among 320,000. AID 504834, 2011. P. falciparum luciferase reporter growth, 96 h; further: potency means the concentration at half of the fitted maximal effect; on the % scale 0 is the no-effect control and ±100 the full control effect
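Cell-based qHTS: luciferase-tagged P. falciparum in erythrocytes (2% hematocrit, 0.05% parasitemia final) incubated with compounds for 96 hours, 37 C, 5% CO2; luciferase detection reagent then added and luminescence measured.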
Numbers without * were called inactive; ? = inconclusive; . = no result shown; ! = a repeat was not active; [ ] = another dose, or the depositor's remark. Hits are enriched below; roughly 15% of the tested compounds scored in any of these assays. Unless noted, the call rests on the fitted dose curve; in most records, active means well fitted curve in the direction sought with a large enough effect; inconclusive means small, poorly fitted or top-dose-only effect, or another doubt; inactive means no such curve, though single readings can be large; an effect the other way counts as inactive or inconclusive.

SMILES | Sm TGR block | SARS PLP yeast | HCMV inh | HCV inh | Pf growth 48h | Pf growth 96h
COc1ccccc1-c1ccc2c(c1)C(C)(Cc1cccc(C#N)c1)C(=O)N2 (centres undefined) | . | . | 11 | . | . | .
O=[N+]([O-])c1cc(S(=O)(=O)Nc2ccc(Cl)cc2)ccc1N/N=C/c1ccncc1 | 9% | -1% | -102* | -26% | ? | ?
C/C(=N\NC(=S)Nc1cccc(C)c1)c1ccccc1 | 15% | ? | 1 | ? | ? | 5.2µM*
CN1CCN(c2c(F)cc3c(=O)c(C(=O)O)cn4c3c2OCN4C)CC1 | 2% | 0% | -31 | 13% | -30% | 15µM*!
Cn1c(=O)c2c(nc(SC3C(=O)CC(C)(C)CC3=O)n2C)n(C)c1=O | -17% | 3% | 0 | 5% | 24% | 12µM*
Cc1cc(C)c2c(=O)c3c(oc2c1)C(=O)N(Cc1ccc(F)cc1)C3c1cccc(O)c1 (centres undefined) | 1% | . | -66* | . | . | .
CCCCCCCCN1C(=O)[C@H](CC(=O)N2CCN(C(=O)C3CC3)CC2)C[C@@]2(C(=O)OCC)CCCC=C12 | . | . | -19 | . | . | .
CCC(=O)N1CCN(c2ccc(NC(=O)COc3ccccc3Cl)cc2)CC1 | -7% | -7% | ? | 11µM* | . | 5.9µM*
Cc1c(C(=O)N/N=C/c2ccccc2)sc(=S)n1C | 1% | 17% | 0 | 27% | 33% | 13µM*
Cc1ccccc1CCNC(=O)c1ccc2c(c1)nc1n2CCCCC1 | 5% | . | -78* | . | . | .
COc1ccc(CCn2c(=N)c(C(=O)NCCN3CCOCC3)cc3c(=O)n4ccccc4nc32)cc1OC | -1% | -1% | -9 | 18% | ? | ?
O=C(C1CCCCC1)N1CCC(c2nc3ccccc3[nH]2)CC1 | 22% | -7% | -7 | -5% | -25% | 9.3µM*
COc1cccc(Cl)c1NC(=O)N1CCc2c([nH]c3ccccc23)C1C(F)(F)F (centres undefined) | 5% | -1% | ? | ? | ? | ?
COc1ccc2c(c1OC)C(=O)OC2C1c2c(cc3c(c2OC)OCO3)CCN1C (centres undefined) | -6% | 1% | -3 | -22%[8.37 µM] | ? | 13µM*
N#Cc1c(-c2ccccc2)nc(SCC(=O)N(c2ccccc2)c2ccccc2)[nH]c1=O | -1% | 24% | -26 | 0% | 8% | 13µM*
C=CCc1cccc(/C=C/c2cc(=O)c3ccccc3[nH]2)c1O | -4% | ? | 34 | 8% | 0.13µM* | 0%
CC(OC(=O)c1ccc(O)cc1)C(=O)Nc1nc(-c2ccccc2)cs1 (centres undefined) | -9% | -3% | 68 | ? | 6.6µM* | ?
COc1ccc(CC(=O)OCC(=O)NC2CCCC(C)C2C)cc1 (centres undefined) | . | -4% | 7 | -11% | . | .
CNC[C@H](CC1CCCCC1)NC[C@H](CO)NCC1(c2ccccc2)CC1 | 0% | -6% | ? | ? | ? | ?
CC[C@@H]1CC2=C(C(=O)OC(C)(C)O2)[C@@H](c2ccc(Cl)cc2)O1 | . | . | -10 | . | . | .
CC1(C)CC(=O)C(C=NCC(O)c2ccccc2)=C(O)C1 (centres undefined) | 1% | 3% | -7 | 8% | 5% | 7.4µM*
COC(=O)CC1Oc2ccccc2-n2cc(-c3ccc(F)cc3)nc21 (centres undefined) | 2% | . | -32 | . | . | .
COc1cccc(CN2CC3(CN(S(C)(=O)=O)C3)c3c(n(C)c4cc(OC)ccc34)[C@H]2CO)c1 | . | . | -33 | . | . | .
COc1cccc(-c2nc3c(C#N)c[nH]n3c2NC2CCCCC2)c1OC | 7% | . | -6 | . | . | .
COc1ccccc1N1CCN(Cc2ccc3c(c2)OCO3)CC1 | . | . | 35 | 20% | . | .
